Records with an inconclusive call do not appear. A call without a number means that no potency is given here. A number with no mark means an inactive call. Calls of active or inactive are those of the source. Calls come from the whole dose curve; as a rule, active = well fitted inhibition curve with a large enough effect; inconclusive = small, poorly fitted or top-dose-only effect; inactive = no such curve, though single readings can be large or run the other way.
molecular target: Rap guanine nucleotide exchange factor 3 (Homo sapiens) (UniProt O95398); assay: Counterscreen qHTS for antagonist of cAMP-regulated guanine nucleotide exchange factor 3 (EPAC1) (AID 1645888); settings: Rap1B-BODIPY-GDP nucleotide exchange, fluorescence; series mostly up to 154 µM
Sequence (O95398 whole entry, looked up): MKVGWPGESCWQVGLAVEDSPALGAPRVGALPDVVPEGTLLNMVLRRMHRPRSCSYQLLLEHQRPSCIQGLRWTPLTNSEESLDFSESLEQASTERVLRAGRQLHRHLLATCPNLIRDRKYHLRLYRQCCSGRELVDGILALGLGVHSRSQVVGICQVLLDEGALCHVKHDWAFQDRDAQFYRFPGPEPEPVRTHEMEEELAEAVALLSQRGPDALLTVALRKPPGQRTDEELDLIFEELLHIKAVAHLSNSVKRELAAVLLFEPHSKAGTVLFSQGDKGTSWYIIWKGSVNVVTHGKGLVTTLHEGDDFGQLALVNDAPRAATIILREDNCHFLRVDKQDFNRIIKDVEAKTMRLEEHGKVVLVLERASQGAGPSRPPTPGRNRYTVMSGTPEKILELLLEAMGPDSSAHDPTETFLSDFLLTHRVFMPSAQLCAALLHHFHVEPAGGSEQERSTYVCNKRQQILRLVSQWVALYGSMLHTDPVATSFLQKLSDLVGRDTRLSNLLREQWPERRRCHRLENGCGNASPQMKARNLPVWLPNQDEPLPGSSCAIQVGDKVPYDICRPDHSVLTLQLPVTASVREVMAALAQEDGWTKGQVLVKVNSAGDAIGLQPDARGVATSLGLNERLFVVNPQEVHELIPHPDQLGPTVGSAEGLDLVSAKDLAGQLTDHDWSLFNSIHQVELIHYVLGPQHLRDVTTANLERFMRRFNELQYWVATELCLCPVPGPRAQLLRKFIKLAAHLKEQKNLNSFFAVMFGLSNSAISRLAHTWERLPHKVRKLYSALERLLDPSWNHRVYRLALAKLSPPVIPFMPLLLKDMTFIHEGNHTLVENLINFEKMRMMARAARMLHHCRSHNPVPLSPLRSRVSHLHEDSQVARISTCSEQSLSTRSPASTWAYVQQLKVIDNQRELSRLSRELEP
Source text: Assay Provider (PI): Xiaodong Cheng Ph.D. The University of Texas Medical Branch, […], TX MLPCN Grant: NS066510 In multi-cellular eukaryotic organisms, the effects of cAMP are transduced by two ubiquitously-expressed intracellular cAMP receptors, the classic protein kinase A/cAMP-dependent protein kinase (PKA/cAPK) and the more recently discovered exchange protein directly activated by cAMP/cAMP-regulated guanine nucleotide exchange factor (EPAC/cAMP-GEF). Both PKA and EPAC are ubiquitously expressed in all tissues, and an increase in intracellular cAMP levels will lead to the activation of both PKA and EPAC. Therefore, careful dissections of the individual role and relative contribution of EPAC and PKA within the overall cAMP signaling in various model systems are critical for further elucidating the mechanism of cAMP signaling. To date no EPAC-specific antagonists and agonist, as well as isoform-specific agonists have been reported, and developing EPAC-specific pharmacological probes to determine the physiological functions that EPAC play in the overall cAMP-mediated signaling remains a major challenge within the research field. Furthermore, identified regulators of EPAC may lead to new mechanism-based therapeutic strategies specifically targeting the EPAC / cAMP-signaling components as EPAC has been implicated to play important roles in major human pathological conditions such as diabetes, heart disease, and cancer. This qHTS will be used to screen the Molecular Libraries Small Molecule Repository (MLSMR) as a concentration-titration series using the NCGC unique quantitative screening (qHTS) platform to find activators for EPAC1. In addition, this assay will also be used as a counterscreen for the EPAC2 qHTS. This fluorescent based assay is developed and validated for EPAC1 that measures exchange using EPAC effector Rap1 complex with BODIPY-GDP, a GDP analog with a tethered fluorophores. Activators are identified by monitoring the change in fluorescence signal as the exchanged free BODIPY-GDP has a reduced fluorescence compared to Rap1-bound BODIPY-GDP. Increase in signal (activation) is the desired outcome for the EPAC1 agonist while no activity in this assay is desired for the EPAC2 agonist counterscreen. Reference: [1] de Rooij, J., Zwartkruis, F. J., Verheijen, M. H., Cool, R. H., Nijman, S. M., Wittinghofer, A., and Bos, J.L. (1998) Nature 396, 474-477. Kawasaki, H., Springett, G. M., Mochizuki, N., Toki, S., Nakaya, M., Matsuda, M., Housman, D. E., and Graybiel, A. M. (1998) Science 282, 2275-2279.
EPAC1 Counterscreen PROTOCOL TABLE SEQUENCE No. (e.g., 1, 2, 3, etc.); […] (e.g., Cells, Incubation, Reagent, etc.); VALUE and DESCRIPTION. 1. Reagent. 3 uL. [1x] 250 nM Rap1B-BODIPY-GDP, and 50 uM GDP. 2a. Compound. 23 nL. Control 6,572 uM cAMP (working concentration). 2b, 2c. Compound. 23 nL. Control activator and inhibitor; 234 - 30,000 uM cAMP and 16.4 - 10,000 uM. 2d. Compound. 46 nL. MLSMR follow-up library; 0.64 - 10,000 uM. 3. Time. 15 sec, 1000rpm. Centrifuge. 4. Time. 5 min. Incubation at room temperature. 5. Detector. Fluorescence. (Read 1), Ex/Em = 480 nm / 540 nm. 6. Time. 30 min. Incubation at room temperature. 7. Detector. Fluorescence. (Read 2), Ex/Em = 480 nm/ 540 nm. 8. Reagent. 1uL. Dispense either [4x] 10 uM cAMP or buffer. 9. Time. 15 sec, 1000 rpm. Centrifuge. 10. Time. 5 min. Incubation at room temperature. 11. Detector. Fluorescence. (Read 3), Ex/Em = 480 nm / 540 nm. 12. Time. 30 min. Incubation at room temperature. 13. Detector. Fluorescence. (Read 4), Ex/Em = 480 nm / 540 nm. NOTES (numbers refer to Sequence numbers above; values are from representative experiments) 1. Medium-binding black solid-bottom Greiner plates (789176-F). Dispense 3 uL of [1x] 250 nM Rap1B-BODIPY-GDP, and 50 uM GDP into columns 1 to 48. 2a. Control compound cAMP (6,572 uM, column 3, rows 1 to 32) single pin-transferred for a [final] of 50 uM. 2b. […]

SMILES	Potency	activity change, negative = inhibition
O=C(Nc1cc(-c2ccccc2)sc1C(=O)O)c1cccc(F)c1	inactive	–
Cc1cc(C)c(S(=O)(=O)N2CCCCC2CCNC(=O)C(=O)NCC2CCCO2)c(C)c1 (stereo not given)	–	6.58% [at 30.8 µM]
O=C(Nc1nc(-c2ccccc2)cs1)c1ccccc1NS(=O)(=O)c1ccc(F)cc1	inactive	–
CC1Oc2ccc(C#N)cc2N(Cc2ccccc2OC(F)(F)F)C1=O (stereo not given)	–	-10.7% [at 30.8 µM]
CC1=NOC(=O)/C1=C\c1ccc(-c2ccc(Cl)cc2Cl)o1	–	-37.2% [at 30.8 µM]
Cc1ccc(C)n1-c1c(C(=O)NCCC(C)C)sc2ncccc12	inactive	–
C=CC(=C)CC(NC)c1ccccc1 (stereo not given)	inactive	–
O=C(NCCOc1ccccc1-c1ccccc1)c1ccco1	–	-5.39% [at 30.8 µM]
Cc1cccc(C2c3[nH]c4ccccc4c3CCN2Cc2cccn2-c2ncccn2)c1 (stereo not given)	–	-4.15% [at 30.8 µM]
CCOC(=O)c1ccc(NC(=O)Cn2nc(C)c3nn(-c4ccc(Cl)cc4)c(C)c3c2=O)cc1	inactive	–
CN(Cc1ccccc1N1CCCC1)C(=O)c1cc2ccccc2o1	–	-10.5% [at 30.8 µM]
COc1ccc(OC)c(Nc2nc3ccccc3nc2-n2nc(C)cc2C)c1	inactive	–
CC(C)C[C@H](NC(=O)[C@H](Cc1ccccc1)n1c(=O)[nH]c2ccccc2c1=O)C(=O)N1CCC(C(=O)O)CC1	inactive	–
COc1ccc(C(=O)NCCONC(=O)c2ccc(OC)cc2)cc1	inactive	–
O=C(O)c1cccc(N/N=C/c2cc(Br)cc(Br)c2O)c1	inactive	–
Nc1c(C(=O)c2ccccc2)sc2nsc(SCCN3CCOCC3)c12	inactive	–
c1ccc(-c2nc(C3CCCCC3)c3ccccc3n2)cc1	–	-1.41% [at 30.8 µM]
Cc1ccc(-n2nc3c(=O)n(CCCC(=O)NCc4ccccc4F)nc(C)c3c2C)cc1	inactive	–
CN(C)c1ccc(C(O)c2cc3ccccc3s2)cc1 (stereo not given)	inactive	–
CCOC(=O)c1ccc(N2C(=O)c3n[nH]c(-c4ccco4)c3C2c2ccccc2OC)cc1 (stereo not given)	inactive	–

SMILES	Potency	activity change, negative = inhibition
O=C(NCCN1CCCC1)C(c1ccccc1)c1ccccc1	inactive	–
COc1ccc(C(NC(C)=O)c2cc(Cl)c3cccnc3c2O)cc1 (stereo not given)	–	-6.93% [at 30.8 µM]
COc1ccc(C2C=C(c3ccccc3)Nc3nnnn32)cc1 (stereo not given)	inactive	–
NS(=O)(=O)c1ccc(-c2cccc(/C=C3\SC(=O)NC3=O)c2)cc1	inactive	–
COc1cc(OC)nc(Oc2cccc(Cl)c2C)n1	inactive	–
COc1cccc(C(NC(C)=O)c2nc(-c3csc4ccccc34)cs2)c1 (stereo not given)	–	-22.7% [at 30.8 µM]
CCN(CC)c1ccc2cc(-c3nc(-c4ccccc4F)no3)c(=O)oc2c1	inactive	–
Cc1cc(C(=O)COC(=O)C2COc3ccccc3O2)c(C)n1CC1CCCO1 (stereo not given)	inactive	–
CCCCCn1c(C)c2c(OCC)cccc(=O)c2c1C	–	23.1% [at 30.8 µM]
COC(=O)c1c(SC)nc2ccccc2c1OCc1ccc(Br)cc1	inactive	–
CN1C(=O)Cc2cc(S(=O)(=O)N3CCN(c4ccccc4F)CC3)ccc21	inactive	–
O=C(CSCC(=O)N1CCOCC1)Nc1nc(-c2ccccc2)cs1	inactive	–
CCOC(=O)C1=CCN(S(=O)(=O)c2ccc(C)cc2)C1c1cccs1 (stereo not given)	–	6.49% [at 30.8 µM]
O=C(/C=C/c1ccccc1)c1cc(Br)ccc(=O)c1O	inactive	–
O=S1(=O)CCN2C(Cc3ccc(SC(F)F)cc3)=CSC2=N1	inactive	–
Cc1cc(C)c2nc(C)cc(Nc3ccc(C(=O)NCCO)cc3)c2c1	inactive	–
CCCc1nn2c(=O)cc(COC(=O)c3cccc(NC(=O)CCc4ccccc4)c3)nc2s1	inactive	–
CSCCC(NS(=O)(=O)c1ccc2c(c1)oc(=O)n2C)C(=O)NC1CCCc2ccccc21 (stereo not given)	inactive	–
CN1/C(=C\C=C2/SC(=S)NC2=O)C(C)(C)c2ccccc21	inactive	–
COc1ccc(CCNC(=O)c2c(C)nn(-c3ccc(F)cc3)c2-n2cccc2)cc1OC	inactive	–

From PubChem BioAssay (NCATS)
